Data from the supplement of paper PMC6992640.
± gives the standard deviation of the averaged measurements.

Legend:
Experiment in all cases: cell viability (% of vehicle); higher = less cytotoxic
Details in all cases: 10 µM; 72 h
HCI01 = tested on: HCI01 (cells of a triple-negative basal-like breast cancer xenograft)
HCI03 = tested on: HCI03 (cells of an ER-positive luminal breast cancer xenograft)
HCI09 = tested on: HCI09 (cells of a triple-negative luminal androgen receptor type breast cancer xenograft)
HCI11 = tested on: HCI11 (cells of an ER-positive luminal breast cancer xenograft)
HCI13 = tested on: HCI13 (cells of an ER-positive luminal breast cancer xenograft)
HCI16 = tested on: HCI16 (cells of a triple-negative basal-like breast cancer xenograft)
UCD52 = tested on: UCD52 (cells of a triple-negative basal-like breast cancer xenograft)
WHIM2 = tested on: WHIM2 (cells of a triple-negative basal-like breast cancer xenograft)
WHIM30 = tested on: WHIM30 (cells of a triple-negative basal-like breast cancer xenograft)
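Also: PDX cells carrying CMV promoter-driven luciferase, viability read as total photon flux per second by IVIS imaging following D-luciferin, vehicle control 0.1% DMSO.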

NCC1CCC(C(=O)O)CC1 (stereo not given) [Tranexamic Acid]
cell viability (HCI01): 118 ± 7.2 | cell viability (HCI03): 116 | cell viability (HCI09): 94.6 ± 25 | cell viability (HCI11): 111 | cell viability (HCI13): 74.8 ± 0.96 | cell viability (HCI16): 102 | cell viability (UCD52): 92.2 ± 5 | cell viability (WHIM2): 124 ± 17 | cell viability (WHIM30): 111 ± 16

COc1cc(Nc2ncc(F)c(Nc3ccc4c(n3)N(COP(=O)([O-])[O-])C(=O)C(C)(C)O4)n2)cc(OC)c1OC.[Na+].[Na+] [R788 disodium]
cell viability (HCI01): 86.4 ± 12 | cell viability (HCI03): 76.8 | cell viability (HCI09): 95.4 ± 11 | cell viability (HCI11): 86.8 | cell viability (HCI13): 86.4 ± 11 | cell viability (HCI16): 64.5 | cell viability (UCD52): 58 ± 4 | cell viability (WHIM2): 79.4 ± 16 | cell viability (WHIM30): 91.9 ± 3.2

CC(=O)c1c(C)c2cnc(Nc3ccc(N4CCNCC4)cn3)nc2n(C2CCCC2)c1=O.Cl
cell viability (HCI01): 134 ± 73 | cell viability (HCI03): 141 | cell viability (HCI09): 86.1 ± 9.9 | cell viability (HCI11): 152 | cell viability (HCI13): 110 ± 31 | cell viability (HCI16): 114 | cell viability (UCD52): 82.86 ± 0.55 | cell viability (WHIM2): 88.8 ± 7.7 | cell viability (WHIM30): 132 ± 6.1

CCCCOc1cc(C(=O)NCCN(CC)CC)c2ccccc2n1 [Dibucaine]
cell viability (HCI01): 94.3 ± 30 | cell viability (HCI03): 158 | cell viability (HCI09): 95.5 ± 9.9 | cell viability (HCI11): 93.9 | cell viability (HCI13): 135 ± 2 | cell viability (HCI16): 135 | cell viability (UCD52): 81.16 ± 0.71 | cell viability (WHIM2): 95.1 ± 14 | cell viability (WHIM30): 89.012 ± 0.00099

CN1CCN(c2nc(C3=C(c4c[nH]c5ccccc45)C(=O)NC3=O)c3ccccc3n2)CC1 [Sotrastaurin (AEB071)]
cell viability (HCI01): 134 ± 40 | cell viability (HCI03): 102 | cell viability (HCI09): 173 ± 34 | cell viability (HCI11): 136 | cell viability (HCI13): 109 ± 1.9 | cell viability (HCI16): 111 | cell viability (UCD52): 63.9 ± 1.5 | cell viability (WHIM2): 195 ± 10 | cell viability (WHIM30): 111 ± 6.1

CN(Cc1cnc2nc(N)nc(N)c2n1)c1ccc(C(=O)NC(CCC(=O)O)C(=O)O)cc1 (stereo not given) [Methotrexate]
cell viability (HCI01): 101 ± 8.6 | cell viability (HCI03): 115 | cell viability (HCI09): 91.1 ± 13 | cell viability (HCI11): 113 | cell viability (HCI13): 104 ± 7.5 | cell viability (HCI16): 93.4 | cell viability (UCD52): 89.1 ± 8.7 | cell viability (WHIM2): 101 ± 2.1 | cell viability (WHIM30): 94.9 ± 13

Cc1c(NC(=O)c2cccnc2)c(=O)n(-c2ccccc2)n1C [Nifenazone]
cell viability (HCI01): 115 ± 12 | cell viability (HCI03): 95.9 | cell viability (HCI09): 116 ± 42 | cell viability (HCI11): 114 | cell viability (HCI13): 103 ± 10 | cell viability (HCI16): 122 | cell viability (UCD52): 96.7 ± 4.5 | cell viability (WHIM2): 93.9 ± 16 | cell viability (WHIM30): 128 ± 6

COc1ccccc1OCC(O)COC(N)=O (stereo not given) [Methyocarbamol]
cell viability (HCI01): 148 ± 10 | cell viability (HCI03): 132 | cell viability (HCI09): 144 ± 44 | cell viability (HCI11): 108 | cell viability (HCI13): 109 ± 3.5 | cell viability (HCI16): 111 | cell viability (UCD52): 104 ± 8.4 | cell viability (WHIM2): 104 ± 27 | cell viability (WHIM30): 134 ± 2.3

COc1cc(NC(C)CCCN)c2ncccc2c1.O=P(O)(O)O.O=P(O)(O)O (stereo not given) [Primaquine Diphosphate]
cell viability (HCI01): 56.3 ± 9.8 | cell viability (HCI03): 95.2 | cell viability (HCI09): 29.3 ± 9.9 | cell viability (HCI11): 49 | cell viability (HCI13): 68.2 ± 11 | cell viability (HCI16): 116 | cell viability (UCD52): 75.7 ± 10 | cell viability (WHIM2): 70.5 ± 11 | cell viability (WHIM30): 112 ± 1.8

Nc1nc(=O)c2c(CCc3ccc(C(=O)NC(CCC(=O)O)C(=O)O)cc3)c[nH]c2[nH]1.O.[Na+] (stereo not given) [Pemetrexed disodium hemipenta hydrate]
cell viability (HCI01): 97.24 ± 0.52 | cell viability (HCI03): 95.8 | cell viability (HCI09): 93.8 ± 24 | cell viability (HCI11): 91.3 | cell viability (HCI13): 90 ± 7.8 | cell viability (HCI16): 69.3 | cell viability (UCD52): 95.4 ± 1.8 | cell viability (WHIM2): 90.47 ± 0.25 | cell viability (WHIM30): 119 ± 36

CC1C(=O)OC2CC34C5CC(C(C)(C)C)C36C(OC(=O)C6O)OC4(C(=O)O5)C21O (stereo not given) [Ginkgolide A]
cell viability (HCI01): 98.9 ± 14 | cell viability (HCI03): 112 | cell viability (HCI09): 97.3 ± 6.1 | cell viability (HCI11): 96.5 | cell viability (HCI13): 114 ± 6 | cell viability (HCI16): 116 | cell viability (UCD52): 91.6 ± 10 | cell viability (WHIM2): 101 ± 12 | cell viability (WHIM30): 91.5 ± 9.4

Nc1ccc(S(=O)(=O)Nc2ccccn2)cc1 [Sulfapyridine]
cell viability (HCI01): 111.2 ± 0.17 | cell viability (HCI03): 131 | cell viability (HCI09): 101 ± 2.1 | cell viability (HCI11): 92.6 | cell viability (HCI13): 138 ± 15 | cell viability (HCI16): 147 | cell viability (UCD52): 113 ± 19 | cell viability (WHIM2): 100 ± 0.64 | cell viability (WHIM30): 120 ± 12

COc1cc2c(cc1OC)CN(CCc1ccc(NC(=O)c3cccc4c(=O)c5cccc(OC)c5[nH]c34)cc1)CC2 [Elacridar]
cell viability (HCI01): 111.7 ± 0.54 | cell viability (HCI03): 71.7 | cell viability (HCI09): 71.7 ± 33 | cell viability (HCI11): 101 | cell viability (HCI13): 113 ± 35 | cell viability (HCI16): 97.7 | cell viability (UCD52): 63.7 ± 5.6 | cell viability (WHIM2): 48.2 ± 22 | cell viability (WHIM30): 89.9 ± 0.9

Clc1ccc2nsnc2c1NC1=NCCN1 [Tizanidine]
cell viability (HCI01): 97.7 ± 3.7 | cell viability (HCI03): 94.6 | cell viability (HCI09): 149 ± 74 | cell viability (HCI11): 110 | cell viability (HCI13): 109 ± 26 | cell viability (HCI16): 110 | cell viability (UCD52): 101 ± 7.1 | cell viability (WHIM2): 82.1 ± 22 | cell viability (WHIM30): 91.9 ± 20

CNC(=C[N+](=O)[O-])NCCSCc1csc(CN(C)C)n1 [Nizatidine]
cell viability (HCI01): 150 ± 9.3 | cell viability (HCI03): 120 | cell viability (HCI09): 108 ± 15 | cell viability (HCI11): 92.7 | cell viability (HCI13): 96.2 ± 5.7 | cell viability (HCI16): 133 | cell viability (UCD52): 83.6 ± 12 | cell viability (WHIM2): 96.6 ± 1.9 | cell viability (WHIM30): 123 ± 17

CCCc1ncc(C[n+]2ccccc2C)c(N)n1.Cl.[Cl-] [Amprolium HCl]
cell viability (HCI01): 129 ± 15 | cell viability (HCI03): 135 | cell viability (HCI09): 102 ± 4.4 | cell viability (HCI11): 104 | cell viability (HCI13): 128 ± 7 | cell viability (HCI16): 145 | cell viability (UCD52): 71.4 ± 27 | cell viability (WHIM2): 110 ± 7.3 | cell viability (WHIM30): 99.4 ± 13

Nc1cccc2c1C(=O)N(C1CCC(=O)NC1=O)C2=O (stereo not given) [Pomalidomide (CC-4047)]
cell viability (HCI01): 122 ± 2 | cell viability (HCI03): 126 | cell viability (HCI09): 87.9 ± 2.9 | cell viability (HCI11): 108 | cell viability (HCI13): 91.9 ± 8.8 | cell viability (HCI16): 103 | cell viability (UCD52): 104 ± 3.8 | cell viability (WHIM2): 73.9 ± 5.1 | cell viability (WHIM30): 133.9 ± 0.79

CN(C)CCN1C(=O)c2cccc3cc(N)cc(c23)C1=O [Amonafide]
cell viability (HCI01): 103 ± 4 | cell viability (HCI03): 69.4 | cell viability (HCI09): 42.7 ± 14 | cell viability (HCI11): 90.4 | cell viability (HCI13): 64.7 ± 3.1 | cell viability (HCI16): 196 | cell viability (UCD52): 138 ± 26 | cell viability (WHIM2): 55.5 ± 5.5 | cell viability (WHIM30): 78.5 ± 1.6

Cc1c(O)c(=O)ccn1C [Deferiprone]
cell viability (HCI01): 81 ± 3.5 | cell viability (HCI03): 102 | cell viability (HCI09): 83.6 ± 14 | cell viability (HCI11): 77.1 | cell viability (HCI13): 93 ± 5.8 | cell viability (HCI16): 102 | cell viability (UCD52): 85.8 ± 1.6 | cell viability (WHIM2): 144 ± 12 | cell viability (WHIM30): 89.2 ± 3.3

CNCC(O)c1ccc(O)c(O)c1.Cl (stereo not given) [Epinephrine HCl]
cell viability (HCI01): 102 ± 3.8 | cell viability (HCI03): 112 | cell viability (HCI09): 91.6 ± 15 | cell viability (HCI11): 76.6 | cell viability (HCI13): 118 ± 17 | cell viability (HCI16): 119 | cell viability (UCD52): 118 ± 11 | cell viability (WHIM2): 142 ± 3.3 | cell viability (WHIM30): 100 ± 1.1
